Pf Dd2 inh = blocks growth of Plasmodium falciparum Dd2 parasites; AID 1159554; P. falciparum Dd2 growth, SYBR Green, 72 h; stronger effect = lower value; actives 2.3% (n = 94,000); activity change, % at 10 µM; in the data active = activity change below about -80%; inconclusive = no clear call, values can overlap the other calls
C diff HTS = blocks growth of Clostridium difficile. actives 0.25% (n = 86,000). AID 1259249. Clostridium difficile clinical isolate growth, OD600, 24 h; stronger effect = lower value. growth activity, negative = inhibition, % at 16 µg/mL (by protocol);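 active = mean growth activity at or below -80% and every replicate also at or below -80%; inconclusive = mean at or below -80% but some replicate above -80%; inactive = mean growth activity above -80%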;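 note: 0% = DMSO wells and -100% = levofloxacin 16 µg/mL wells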
* = called active by the depositor. In the library only some 2.3% were active in any assay of this set; here they are far more common.

How did COc1ccc2c3c(n(C)c2c1)[C@@H](CO)N(CC1CC1)CC31CCN(C(=O)Nc2ccccc2)CC1 do in these assays?
Pf Dd2 inh: -73.4; C diff HTS: -0.8

What do the screens show for `COc1ccc2c3c([nH]c2c1)[C@@H](CO)N(Cc1ccccc1F)CC31CCN(C(=O)C2CC2)CC1`?
Pf Dd2 inh: -85.3*; C diff HTS: 2.2

How did CCCC#Cc1ccc([C@H]2[C@H]3CN(S(=O)(=O)Cc4ccccc4)CCCCN3[C@H]2CO)cc1 do in these assays?
Pf Dd2 inh: -5.2; C diff HTS: 11.1

Results for COc1ccc2c3c(n(C)c2c1)[C@H](CO)N(Cc1ccc(Cl)cc1)CC31CN(CC2CC2)C1 ?
Pf Dd2 inh: -58.0; C diff HTS: 21.6

Results for COc1ccc(NC(=O)N(C)C[C@@H]2Oc3cc(-c4ccc(C)cc4)ccc3S(=O)(=O)N([C@@H](C)CO)C[C@@H]2C)cc1 ?
Pf Dd2 inh: -87.4*; C diff HTS: 76.9

What do the screens show for `C[C@H](CO)N1C[C@H](C)[C@H](CN(C)C(=O)c2cccnc2)Oc2cc(C3=CCCC3)ccc2S1(=O)=O`?
Pf Dd2 inh: -23.4; C diff HTS: 4.1

Results for CC(C)CC#Cc1ccc2c(c1)O[C@@H](CN(C)Cc1ccccn1)[C@@H](C)CN([C@H](C)CO)S2(=O)=O ?
Pf Dd2 inh: -17.2; C diff HTS: -10.1

What do the screens show for `Cn1cnc(CCNC(=O)C[C@@H]2CC[C@H]3[C@@H](COC[C@H](O)CN3C(=O)Nc3ccccc3)O2)c1`?
Pf Dd2 inh: 15.9; C diff HTS: -2.5

What do the screens show for `O=C(C[C@H]1CC[C@H]2[C@@H](COC[C@@H](O)CN2C(=O)Nc2ccc(Cl)c(Cl)c2)O1)NCc1ccc(F)cc1`?
Pf Dd2 inh: -7.6; C diff HTS: -52.9

Results for C[C@@H]1CN([C@@H](C)CO)C(=O)c2cc(-c3ccc(C#N)cc3)cnc2O[C@H]1CN(C)C(=O)c1ccccc1 ?
Pf Dd2 inh: 10.8; C diff HTS: -5.1

How did N#C[C@H]1[C@@H](c2ccc(C#CC3CCCC3)cc2)[C@@H](CO)N1S(=O)(=O)Cc1ccccc1 do in these assays?
Pf Dd2 inh: -88.9*; C diff HTS: -13.4

Results for C[C@@H]1CN([C@H](C)CO)C(=O)c2c(c3ccccc3n2C)-c2ccccc2CO[C@@H]1CN(C)C(=O)Nc1cccc(C(F)(F)F)c1 ?
Pf Dd2 inh: -84.0*; C diff HTS: -3.8

What do the screens show for `CCCNC(=O)N1[C@H](C#N)[C@H](c2ccc(C#Cc3cccc(F)c3)cc2)[C@H]1CO`?
Pf Dd2 inh: -85.0*; C diff HTS: -2.8

Results for CCCNC(=O)N1[C@H](CO)[C@@H](c2ccccc2-c2ccccc2F)[C@@H]1C#N ?
Pf Dd2 inh: 0.8; C diff HTS: 2.2

Results for CO[C@@H]1CN(C)C(=O)c2cc(NC(=O)Nc3ccc(Cl)cc3)ccc2OC[C@H](C)NC[C@@H]1C ?
Pf Dd2 inh: -12.1; C diff HTS: -3.5

How did COCC(=O)N(C[C@H]1N[C@H](CO)[C@@H]1c1ccc(C2=CCCC2)cc1)C(C)C do in these assays?
Pf Dd2 inh: -16.7; C diff HTS: 1.8

Results for C[C@H](CO)N1C[C@H](C)[C@@H](CN(C)C(=O)Nc2cccc3ccccc23)OCCCC[C@H](C)Oc2ccc(NS(=O)(=O)c3ccccc3)cc2C1=O ?
Pf Dd2 inh: -54.1

Results for C[C@@H]1CN([C@H](C)CO)C(=O)c2c(c3ccccc3n2C)-c2ccccc2CO[C@@H]1CN(C)S(=O)(=O)c1ccc(C#N)cc1 ?
Pf Dd2 inh: -39.0

How did CCCNC(=O)NC[C@H]1[C@H](c2ccc(C3=CCCC3)cc2)[C@H](CO)N1C(C)=O do in these assays?
Pf Dd2 inh: -2.4; C diff HTS: 0.5

What do the screens show for `C[C@H]1CCCCO[C@@H](CN(C)S(=O)(=O)c2ccccc2)[C@@H](C)CN([C@@H](C)CO)C(=O)c2cc(NS(=O)(=O)c3ccc(F)cc3)ccc2O1`?
Pf Dd2 inh: -83.5*; C diff HTS: -15.8

How did C[C@@H]1CN([C@@H](C)CO)C(=O)c2cc(NC(=O)Nc3ccc(F)cc3)ccc2O[C@@H](C)CCCCO[C@@H]1CN(C)S(=O)(=O)c1ccccc1 do in these assays?
Pf Dd2 inh: -83.9*; C diff HTS: 10.0

How did COCC(=O)N1C[C@H]2[C@@H](c3ccccc31)[C@H](CO)N2C(=O)C1CCCCC1 do in these assays?
Pf Dd2 inh: 9.8; C diff HTS: 8.1

How did C[C@@H]1CN([C@H](C)CO)C(=O)c2cc(NC(=O)Nc3ccccc3)ccc2O[C@@H](C)CCCCO[C@@H]1CN(C)C(=O)NC1CCCCC1 do in these assays?
Pf Dd2 inh: -84.8*; C diff HTS: -1.9

Compound activity: PubChem, Broad Institute
